Measured values: the supplement of paper PMC10849652
The full data set covers some 7,900 targets. This sample favours those with a hit. About 0.6% of all pairs of compound and target were hits.

How the values were obtained:
Test in all cases: log2 fold change, soluble protein after heating vs DMSO (PISA); higher = thermal stabilisation; K562 cells, 10 uM, 30 min; active = over 0.2 and 3.5 SD of the protein, either way, in both replicates (recomputed)
[1] = compound: NC(=O)Nc1cc(-c2cccc(F)c2)sc1C(=O)N[C@H]1CCCNC1
How it was run: (§1)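 K562 cells at 2×10^6 cells/mL were treated for 30 min with 10 μM compound, and aliquots were heated for 3 min over 48°C-58°C before pooling. Extraction used PBS with 0.5% NP-40 at 4°C, and soluble protein was the supernatant after 21,000xg for 90 min, measured by TMTpro 16plex LC-MS/MS with channel sums equalised. Thermal stability values, relative to control samples and from duplicates, are log2 fold changes.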

[2] = compound: NC(=O)c1cnc(N[C@@H]2CCCC[C@@H]2N)nc1Nc1cccc(-n2nccn2)c1
How it was run: as §1

[3] = compound: NC1(c2ccc(-c3nc4ccn5c(=O)[nH]nc5c4cc3-c3ccccc3)cc2)CCC1
How it was run: as §1

[4] = compound: NCC(=O)Nc1ccc(-n2nc(C(F)(F)F)cc2-c2ccc3c(ccc4ccccc43)c2)cc1
How it was run: as §1

entinostat = compound: Nc1ccccc1NC(=O)c1ccc(CNC(=O)OCc2cccnc2)cc1 [entinostat]
How it was run: as §1

vorinostat = compound: O=C(CCCCCCC(=O)Nc1ccccc1)NO [vorinostat]
How it was run: as §1

citarinostat = compound: O=C(CCCCCCNC(=O)c1cnc(N(c2ccccc2)c2ccccc2Cl)nc1)NO [citarinostat]
How it was run: as §1

silmitasertib = compound: O=C(O)c1ccc2c(c1)nc(Nc1cccc(Cl)c1)c1ccncc12 [silmitasertib]
How it was run: as §1

[5] = compound: O=C1NC(=O)C(c2cnc3ccccn23)=C1c1cn2c3c(cc(F)cc13)CN(C(=O)N1CCCCC1)CC2
How it was run: as §1

[6] = compound: c1cc(OCCN2CCCCC2)cc(-c2n[nH]c3ccc(-c4nnc[nH]4)cc23)c1
How it was run: as §1

entospletinib = compound: c1cn2cc(-c3ccc4cn[nH]c4c3)nc(Nc3ccc(N4CCOCC4)cc3)c2n1 [entospletinib]
How it was run: as §1

Measured: log2 fold change

MRPS31 (UniProt Q92665)
inactive: [1] -0.001 | [2] 0.03 | [3] -0.05 | [4] 0 | entinostat -0.011 | vorinostat -0.039 | citarinostat 0.008 | silmitasertib -0.012 | [5] -0.036 | [6] -0.083 | entospletinib 0.065

MT-ND4 (UniProt P03905)
inactive: [1] 0.052 | [2] 0.038 | [3] -0.046 | [4] -0.074 | entinostat 0.099 | vorinostat 0.261 | citarinostat 0.198 | silmitasertib -0.011 | [5] 0.088 | [6] -0.057 | entospletinib 0.022

MRPS33 (UniProt Q9Y291)
inactive: [1] 0.019 | [2] 0.02 | [3] -0.032 | [4] 0.046 | entinostat 0 | vorinostat 0.035 | citarinostat 0.039 | silmitasertib -0.066 | [5] 0.016 | [6] -0.052 | entospletinib 0.086

NELFB isoform 2 (UniProt Q8WX92)
Chain of UniProt Q8WX92 (Q8WX92 whole entry, looked up): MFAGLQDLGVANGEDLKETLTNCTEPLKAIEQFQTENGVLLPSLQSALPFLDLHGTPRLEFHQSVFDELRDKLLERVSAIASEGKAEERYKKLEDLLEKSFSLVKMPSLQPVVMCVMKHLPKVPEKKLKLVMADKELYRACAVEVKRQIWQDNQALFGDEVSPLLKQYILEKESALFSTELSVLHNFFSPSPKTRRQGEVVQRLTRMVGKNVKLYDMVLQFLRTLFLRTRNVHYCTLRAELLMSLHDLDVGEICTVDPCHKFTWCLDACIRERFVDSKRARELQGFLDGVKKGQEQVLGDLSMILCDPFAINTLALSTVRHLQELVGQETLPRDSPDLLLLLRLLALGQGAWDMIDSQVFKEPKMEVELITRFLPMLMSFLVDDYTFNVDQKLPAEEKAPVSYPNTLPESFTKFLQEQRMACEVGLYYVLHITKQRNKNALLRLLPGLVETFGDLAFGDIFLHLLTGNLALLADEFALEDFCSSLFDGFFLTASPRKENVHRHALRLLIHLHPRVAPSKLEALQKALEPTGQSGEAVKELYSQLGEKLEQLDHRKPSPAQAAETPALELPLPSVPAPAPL
inactive: [1] -0.021 | [2] -0.016 | [3] -0.074 | [4] -0.107 | entinostat 0.062 | vorinostat 0.059 | citarinostat 0.102 | silmitasertib 0.021 | [5] -0.086 | [6] -0.001 | entospletinib -0.039

OXR1 (UniProt Q8N573)
inactive: [1] 0.03 | [2] 0 | [3] -0.157 | [4] -0.008 | entinostat 0.023 | vorinostat -0.029 | citarinostat 0.062 | silmitasertib -0.009 | [5] -0.044 | [6] -0.001 | entospletinib -0.019

NARS2 (UniProt Q96I59)
inactive: [1] -0.05 | [2] 0.057 | [3] -0.142 | [4] -0.02 | entinostat 0.012 | vorinostat 0 | citarinostat 0.043 | silmitasertib -0.04 | [5] -0.064 | [6] -0.026 | entospletinib -0.01

MITD1 (UniProt Q8WV92)
Chain of UniProt Q8WV92 (Q8WV92 whole entry, looked up): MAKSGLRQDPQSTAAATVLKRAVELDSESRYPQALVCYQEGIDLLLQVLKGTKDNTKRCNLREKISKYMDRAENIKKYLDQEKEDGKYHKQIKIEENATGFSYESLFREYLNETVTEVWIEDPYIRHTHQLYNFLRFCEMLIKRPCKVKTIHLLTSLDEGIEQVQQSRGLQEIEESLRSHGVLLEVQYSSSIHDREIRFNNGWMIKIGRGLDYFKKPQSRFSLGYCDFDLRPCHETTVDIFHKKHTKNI
inactive: [1] 0.016 | [2] -0.018 | [3] -0.387 | [4] -0.059 | entinostat -0.08 | vorinostat 0.057 | citarinostat -0.135 | silmitasertib 0.14 | [5] -0.176 | [6] 0.228 | entospletinib -0.133

NA, A0A096LPI6
inactive: [1] 0.03 | [2] 0.04 | [3] -0.012 | [4] 0.016 | entinostat -0.006 | vorinostat -0.02 | citarinostat 0.022 | silmitasertib 0.024 | [5] -0.043 | [6] -0.015 | entospletinib 0.027

MIS12 (UniProt Q9H081)
Chain of UniProt Q9H081 (Q9H081 whole entry, looked up): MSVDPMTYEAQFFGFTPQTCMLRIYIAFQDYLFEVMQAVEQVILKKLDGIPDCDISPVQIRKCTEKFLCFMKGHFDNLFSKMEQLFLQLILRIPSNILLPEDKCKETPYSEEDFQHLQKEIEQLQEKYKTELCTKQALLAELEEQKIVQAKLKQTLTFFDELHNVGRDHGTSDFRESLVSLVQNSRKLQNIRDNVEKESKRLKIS
inactive: [1] 0.016 | [2] -0.084 | [3] -0.079 | [4] -0.101 | entinostat 0.027 | vorinostat 0.123 | citarinostat 0.014 | silmitasertib 0.016 | [5] 0.02 | [6] -0.081 | entospletinib -0.003

NRF1 isoform 4 (UniProt Q16656)
Chain of UniProt Q16656 (Q16656 whole entry, looked up): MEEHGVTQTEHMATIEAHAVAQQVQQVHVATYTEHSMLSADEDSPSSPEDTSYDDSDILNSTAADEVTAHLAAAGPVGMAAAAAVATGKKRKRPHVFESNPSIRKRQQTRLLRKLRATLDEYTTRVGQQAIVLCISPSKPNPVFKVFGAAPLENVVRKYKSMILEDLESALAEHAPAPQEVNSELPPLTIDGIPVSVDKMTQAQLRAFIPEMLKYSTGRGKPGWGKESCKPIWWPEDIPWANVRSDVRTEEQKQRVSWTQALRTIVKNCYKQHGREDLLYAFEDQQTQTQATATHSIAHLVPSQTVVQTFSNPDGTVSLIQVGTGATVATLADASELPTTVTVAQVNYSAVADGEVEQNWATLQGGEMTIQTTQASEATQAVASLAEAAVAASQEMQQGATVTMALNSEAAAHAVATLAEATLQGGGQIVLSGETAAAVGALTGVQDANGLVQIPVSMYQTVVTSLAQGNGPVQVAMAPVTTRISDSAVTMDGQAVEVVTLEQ
inactive: [1] 0.021 | [2] -0.088 | [3] -0.129 | [4] -0.037 | entinostat 0.056 | vorinostat 0.047 | citarinostat 0.039 | silmitasertib -0.02 | [5] -0.064 | [6] 0.04 | entospletinib -0.041

NOP58 (UniProt Q9Y2X3)
inactive: [1] -0.012 | [2] 0.052 | [3] 0.316 | [4] 0.043 | entinostat -0.05 | vorinostat -0.087 | citarinostat -0.048 | silmitasertib 0.108 | [5] 0.082 | [6] -0.119 | entospletinib 0.085

MRPS22 (UniProt P82650)
inactive: [1] -0.008 | [2] 0.031 | [3] -0.098 | [4] 0.006 | entinostat 0.027 | vorinostat 0.131 | citarinostat 0.035 | silmitasertib -0.071 | [5] -0.069 | [6] -0.006 | entospletinib 0.057

OTUD6B (UniProt Q8N6M0)
inactive: [1] -0.122 | [2] -0.121 | [3] -0.167 | [4] -0.064 | entinostat 0.022 | vorinostat 0.215 | citarinostat -0.013 | silmitasertib 0.059 | [5] -0.065 | [6] -0.053 | entospletinib -0.028

NUMB (UniProt P49757)
inactive: [1] -0.088 | [2] -0.022 | [3] -0.002 | [4] -0.003 | entinostat -0.041 | vorinostat 0.037 | citarinostat 0.009 | silmitasertib 0.007 | [5] -0.097 | [6] -0.032 | entospletinib -0.008

NFYC (UniProt Q13952)
inactive: [1] 0.008 | [2] -0.079 | [3] -0.054 | [4] -0.027 | entinostat -0.034 | vorinostat -0.057 | citarinostat -0.002 | silmitasertib 0.024 | [5] -0.058 | [6] -0.044 | entospletinib 0.033

MINK1 (UniProt Q8N4C8)
inactive: [1] 0.006 | [2] -0.032 | [3] -0.097 | [4] 0.005 | entinostat 0.045 | vorinostat 0.057 | citarinostat 0.077 | silmitasertib -0.041 | [5] 0.015 | [6] -0.119 | entospletinib -0.026

NFATC2IP (UniProt Q8NCF5)
Chain of UniProt Q8NCF5 (Q8NCF5 whole entry, looked up): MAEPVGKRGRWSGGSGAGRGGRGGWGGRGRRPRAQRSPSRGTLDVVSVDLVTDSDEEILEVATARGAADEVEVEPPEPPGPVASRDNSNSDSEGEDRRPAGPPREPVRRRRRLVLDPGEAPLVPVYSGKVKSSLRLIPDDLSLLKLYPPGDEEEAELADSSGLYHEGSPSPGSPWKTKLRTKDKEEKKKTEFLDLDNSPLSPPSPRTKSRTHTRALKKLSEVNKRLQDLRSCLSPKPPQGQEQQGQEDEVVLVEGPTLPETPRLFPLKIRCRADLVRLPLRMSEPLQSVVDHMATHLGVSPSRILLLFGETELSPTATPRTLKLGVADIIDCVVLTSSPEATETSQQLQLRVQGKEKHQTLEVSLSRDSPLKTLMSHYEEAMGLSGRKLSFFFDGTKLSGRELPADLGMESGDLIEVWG
inactive: [1] -0.016 | [2] -0.017 | [3] -0.087 | [4] -0.011 | entinostat 0.035 | vorinostat 0.078 | citarinostat 0.075 | silmitasertib -0.017 | [5] 0.02 | [6] -0.011 | entospletinib -0.054

MRPL34 (UniProt Q9BQ48)
inactive: [1] 0.02 | [2] 0.018 | [3] 0.045 | [4] 0.095 | entinostat -0.041 | vorinostat 0.035 | citarinostat 0.004 | silmitasertib 0.053 | [5] 0.09 | [6] -0.175 | entospletinib 0.047

PAAF1 (UniProt Q9BRP4)
inactive: [1] 0.028 | [2] -0.011 | [3] -0.078 | [4] 0.019 | entinostat 0.006 | vorinostat -0.013 | citarinostat -0.003 | silmitasertib -0.001 | [5] 0.014 | [6] -0.025 | entospletinib -0.023

NUP205 (UniProt Q92621)
inactive: [1] -0.042 | [2] -0.023 | [3] -0.075 | [4] -0.1 | entinostat 0.017 | vorinostat 0.041 | citarinostat 0.101 | silmitasertib 0.058 | [5] -0.073 | [6] -0.069 | entospletinib -0.041

MORC3 (UniProt Q14149)
Chain of UniProt Q14149 (Q14149 whole entry, looked up): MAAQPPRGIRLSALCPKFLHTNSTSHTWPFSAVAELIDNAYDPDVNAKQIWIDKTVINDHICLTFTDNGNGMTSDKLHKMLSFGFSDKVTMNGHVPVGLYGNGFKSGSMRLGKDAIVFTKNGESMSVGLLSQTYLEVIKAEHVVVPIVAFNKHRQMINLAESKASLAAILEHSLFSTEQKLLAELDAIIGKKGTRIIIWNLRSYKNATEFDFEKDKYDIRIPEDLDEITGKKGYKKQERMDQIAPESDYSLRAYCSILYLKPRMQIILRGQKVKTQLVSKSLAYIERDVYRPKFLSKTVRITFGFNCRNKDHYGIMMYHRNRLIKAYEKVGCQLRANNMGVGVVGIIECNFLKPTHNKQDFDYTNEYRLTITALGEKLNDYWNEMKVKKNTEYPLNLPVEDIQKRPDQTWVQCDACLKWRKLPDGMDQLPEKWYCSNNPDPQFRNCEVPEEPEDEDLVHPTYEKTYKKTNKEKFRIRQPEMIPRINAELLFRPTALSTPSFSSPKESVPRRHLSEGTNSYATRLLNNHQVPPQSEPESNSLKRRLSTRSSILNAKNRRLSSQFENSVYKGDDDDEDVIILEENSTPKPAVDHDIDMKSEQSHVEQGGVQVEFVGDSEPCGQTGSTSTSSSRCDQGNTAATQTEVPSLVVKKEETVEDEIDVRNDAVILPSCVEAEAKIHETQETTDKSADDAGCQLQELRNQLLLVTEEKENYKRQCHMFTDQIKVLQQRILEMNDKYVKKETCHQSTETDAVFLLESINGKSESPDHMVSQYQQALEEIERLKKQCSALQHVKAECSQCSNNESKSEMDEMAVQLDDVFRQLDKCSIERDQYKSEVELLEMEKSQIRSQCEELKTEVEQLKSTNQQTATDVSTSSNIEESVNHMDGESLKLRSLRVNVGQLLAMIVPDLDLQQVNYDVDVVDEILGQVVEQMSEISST
inactive: [1] 0.024 | [2] -0.047 | [3] -0.241 | [4] -0.22 | entinostat -0.021 | vorinostat -0.159 | citarinostat -0.118 | silmitasertib 0.201 | [5] -0.066 | [6] 0.089 | entospletinib -0.088

NDUFB7 (UniProt P17568)
Chain of UniProt P17568 (P17568 whole entry, looked up): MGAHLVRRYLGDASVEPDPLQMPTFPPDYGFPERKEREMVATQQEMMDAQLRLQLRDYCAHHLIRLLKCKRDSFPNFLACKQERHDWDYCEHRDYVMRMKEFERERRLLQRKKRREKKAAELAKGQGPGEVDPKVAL
inactive: [1] 0.039 | [2] -0.015 | [3] -0.02 | [4] 0.055 | entinostat -0.013 | vorinostat -0.037 | citarinostat 0.029 | silmitasertib 0 | [5] -0.094 | [6] 0.009 | entospletinib -0.074

NUDCD2 (UniProt Q8WVJ2)
inactive: [1] -0.108 | [2] -0.099 | [3] -0.056 | [4] -0.172 | entinostat 0.028 | vorinostat 0.147 | citarinostat 0.007 | silmitasertib 0.063 | [5] -0.183 | [6] -0.044 | entospletinib -0.005

MTHFD1 (UniProt P11586)
Chain of UniProt P11586 (P11586 whole entry, looked up): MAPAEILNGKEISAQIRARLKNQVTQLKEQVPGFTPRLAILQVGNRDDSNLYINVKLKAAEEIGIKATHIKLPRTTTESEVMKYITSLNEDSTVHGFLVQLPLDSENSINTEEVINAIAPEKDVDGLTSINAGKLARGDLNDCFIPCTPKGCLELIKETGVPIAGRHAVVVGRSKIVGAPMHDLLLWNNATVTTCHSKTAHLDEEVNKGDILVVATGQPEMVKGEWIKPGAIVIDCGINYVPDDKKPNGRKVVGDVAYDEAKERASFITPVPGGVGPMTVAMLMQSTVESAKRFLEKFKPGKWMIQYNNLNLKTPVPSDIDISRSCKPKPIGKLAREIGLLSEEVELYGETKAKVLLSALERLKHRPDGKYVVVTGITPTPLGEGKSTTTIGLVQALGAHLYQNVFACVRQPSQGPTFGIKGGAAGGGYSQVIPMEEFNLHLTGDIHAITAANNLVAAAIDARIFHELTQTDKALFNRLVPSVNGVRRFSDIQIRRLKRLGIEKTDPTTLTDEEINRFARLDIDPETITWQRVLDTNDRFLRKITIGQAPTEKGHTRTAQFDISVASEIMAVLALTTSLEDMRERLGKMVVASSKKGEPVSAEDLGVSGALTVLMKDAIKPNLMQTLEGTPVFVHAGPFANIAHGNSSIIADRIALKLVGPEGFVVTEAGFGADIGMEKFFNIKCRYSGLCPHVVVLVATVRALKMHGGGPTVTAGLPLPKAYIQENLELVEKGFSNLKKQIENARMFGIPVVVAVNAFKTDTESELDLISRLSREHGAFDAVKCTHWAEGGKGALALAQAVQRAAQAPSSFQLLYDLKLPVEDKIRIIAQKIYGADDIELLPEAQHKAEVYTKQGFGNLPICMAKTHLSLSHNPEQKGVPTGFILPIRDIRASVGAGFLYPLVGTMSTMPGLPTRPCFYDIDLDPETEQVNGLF
inactive: [1] -0.028 | [2] -0.011 | [3] 0.094 | [4] -0.028 | entinostat 0.024 | vorinostat 0.05 | citarinostat 0.051 | silmitasertib -0.039 | [5] -0.042 | [6] -0.021 | entospletinib 0.055

NDUFS8 (UniProt O00217)
Chain of UniProt O00217 (O00217 whole entry, looked up): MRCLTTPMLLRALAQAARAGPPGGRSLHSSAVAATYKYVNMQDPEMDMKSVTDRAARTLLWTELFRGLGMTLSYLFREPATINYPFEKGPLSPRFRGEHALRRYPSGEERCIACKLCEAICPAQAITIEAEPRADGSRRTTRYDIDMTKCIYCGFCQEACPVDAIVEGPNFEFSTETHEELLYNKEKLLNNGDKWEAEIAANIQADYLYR
inactive: [1] -0.049 | [2] -0.042 | [3] -0.163 | [4] -0.018 | entinostat 0.065 | vorinostat 0.019 | citarinostat 0.024 | silmitasertib -0.019 | [5] -0.052 | [6] -0.041 | entospletinib -0.012

NASP (UniProt P49321)
Chain of UniProt P49321 (P49321 whole entry, looked up): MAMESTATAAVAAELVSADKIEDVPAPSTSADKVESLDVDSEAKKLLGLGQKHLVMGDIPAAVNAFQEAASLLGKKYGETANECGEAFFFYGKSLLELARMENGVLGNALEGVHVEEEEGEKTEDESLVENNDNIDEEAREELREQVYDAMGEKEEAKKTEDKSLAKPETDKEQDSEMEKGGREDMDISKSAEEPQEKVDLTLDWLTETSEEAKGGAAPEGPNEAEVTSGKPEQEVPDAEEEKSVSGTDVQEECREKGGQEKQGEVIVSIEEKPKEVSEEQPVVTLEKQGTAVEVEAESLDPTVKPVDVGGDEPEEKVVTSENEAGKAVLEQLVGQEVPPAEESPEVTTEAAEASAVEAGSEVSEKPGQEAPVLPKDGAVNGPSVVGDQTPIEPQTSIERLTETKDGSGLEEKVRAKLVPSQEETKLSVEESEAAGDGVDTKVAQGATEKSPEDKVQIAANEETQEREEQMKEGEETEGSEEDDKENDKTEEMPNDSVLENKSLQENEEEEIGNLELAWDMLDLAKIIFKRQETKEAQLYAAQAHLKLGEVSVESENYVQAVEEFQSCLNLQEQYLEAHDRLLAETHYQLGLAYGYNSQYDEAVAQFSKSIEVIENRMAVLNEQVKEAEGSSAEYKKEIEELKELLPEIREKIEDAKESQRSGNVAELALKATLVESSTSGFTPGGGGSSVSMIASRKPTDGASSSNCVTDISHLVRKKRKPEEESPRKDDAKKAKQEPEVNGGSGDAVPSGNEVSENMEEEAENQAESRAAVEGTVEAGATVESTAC
inactive: [1] -0.009 | [2] -0.081 | [3] -0.06 | [4] -0.054 | entinostat 0.035 | vorinostat 0.028 | citarinostat 0.035 | silmitasertib 0.063 | [5] -0.034 | [6] -0.02 | entospletinib -0.007

PACS1 (UniProt Q6VY07)
inactive: [1] 0 | [2] 0.041 | [3] -0.081 | [4] -0.01 | entinostat 0.004 | vorinostat 0.022 | citarinostat -0.012 | silmitasertib -0.074 | [5] 0.062 | [6] -0.113 | entospletinib 0.046

NDUFA6 (UniProt P56556)
inactive: [1] -0.023 | [2] 0.028 | [3] -0.113 | [4] -0.083 | entinostat 0.056 | vorinostat 0.118 | citarinostat 0.036 | silmitasertib -0.016 | [5] -0.131 | [6] -0.011 | entospletinib -0.041
